Data taken from PubChem BioAssay (NCI).
Several values for one entry are separate records, joined by “and”; a condition that tells them apart may be missing. Equal values may be shown once. Compounds without any hit were thinned out: in the full panel of roughly 83,000, 20% have a hit.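 Treatment: one concentration, 48 hours, 96-well format. Scoring: percent growth, with anything below 10 considered active.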 Activity calls are given as the source filed them.

How the values were obtained:
Experiment in all cases: NCI-60 one-dose screen, 48 h (100 = growth as untreated, 0 = no growth, -100 = all killed)
Conditions in all cases: 10 µM unless noted
[1] = tested on: RPMI-8226 leukemia
[2] = tested on: OVCAR-8 ovarian
[3] = tested on: OVCAR-5 ovarian
[4] = tested on: OVCAR-4 ovarian
[5] = tested on: SK-OV-3 ovarian
[6] = tested on: IGROV1 ovarian
[7] = tested on: OVCAR-3 ovarian
[8] = tested on: HS 578T breast
[9] = tested on: NCI/ADR-RES ovarian
[10] = tested on: T-47D breast
[11] = tested on: BT-549 breast
[12] = tested on: MDA-MB-435 melanoma
[13] = tested on: SW-620 colon
[14] = tested on: MCF7 breast
[15] = tested on: HCT-116 colon
[16] = tested on: HCC-2998 colon
[17] = tested on: KM12 colon

Measured: growth

C/C(=C\c1ccccc1)c1ccccn1
inactive: [1] 114% | [2] 116% | [3] 118% | [4] 106% | [5] 106% | [6] 109% | [7] 106% | [8] 123% | [9] 110% | [10] 94.7% | [11] 110% | [12] 118% | [13] 105% | [14] 68.4% | [15] 101% | [16] 117% | [17] 95.5%

CC(C)C(C)(C)c1ccc(O)cc1
inactive: [1] 105% | [2] 106% | [3] 106% | [4] 108% | [5] 107% | [6] 111% | [7] 105% | [8] 114% | [9] 113% | [10] 101% | [11] 110% | [12] 106% | [13] 101% | [14] 109% | [15] 105% | [16] 114% | [17] 107%

Nc1ccc2c(O)cc(S(=O)(=O)O)cc2c1
inactive: [1] 85% | [2] 105% and 97.8% | [3] 103% | [4] 93.5% | [5] 96.1% and 96.6% | [6] 130% and 86.1% | [7] 126% and 105% | [9] 105% | [10] 85.5% and 101% | [11] 94.9% and 119% | [12] 104% and 113% | [13] 94.3% and 95.3% | [14] 95% and 96.6% | [15] 93.8% and 94% | [16] 88.6% and 107%

COc1cc(C(O)C2C(=O)OCC2C2(c3ccc4c(c3)OCO4)SCCCS2)cc(OC)c1OC (stereo not given)
inactive: [1] 98.9% | [2] 102% | [3] 97.2% | [4] 103% | [5] 105% | [6] 94.5% | [7] 105% | [9] 89.4% | [10] 107% | [11] 102% | [12] 101% | [13] 102% | [14] 97.6% | [15] 91.7% | [16] 98.5% | [17] 96.2%

O=C1OC(c2ccccc2)=N/C1=C\c1ccccc1
inactive: [1] 102% | [2] 100% | [3] 105% | [4] 113% | [5] 97.2% | [6] 99.1% | [7] 111% | [8] 97.4% | [9] 99.7% | [10] 96.4% | [11] 96.3% | [12] 109% | [13] 101% | [14] 98.4% | [15] 102% | [16] 96.6% | [17] 108%

CN(C)CC1CCCCCC(CN(C)C)C1=O (stereo not given)
inactive: [1] 13.1% | [2] 80.3% | [3] 146% | [4] 79% | [5] 107% | [6] 34.2% | [9] 88.3% | [10] 22.2% | [11] 95% | [12] 81.2% | [14] 24.7% | [16] 117%
active: [7] -12.7% | [13] -64.3% | [15] -35.5%

NC1CCC(C(=O)O)CC1 (stereo not given)
inactive: [1] 93.2% and 75.8% | [2] 109% and 113% | [3] 93.9% and 100% | [4] 107% and 103% | [5] 101% and 106% | [6] 115% and 111% | [7] 103% and 107% | [9] 110% and 107% | [10] 90.5% and 95.8% | [12] 106% | [13] 93.7% and 100% | [14] 96% and 95.2% | [15] 94.9% and 99.3% | [16] 111% and 100% | [17] 107% and 108%

OC1COC(OCc2ccccc2)C(O)C1O (stereo not given)
inactive: [1] 103% | [3] 99.1% | [4] 88.5% | [5] 98.9% | [6] 92.4% | [7] 106% | [9] 103% | [10] 89% | [11] 105% | [12] 104% | [13] 109% | [14] 96% | [15] 99.6%
